This is a sample that favours compounds with a hit; in the whole collection about 3.3% have one here.
SARS PLpro yeast-1 – qHTS of Yeast-based Assay for SARS-CoV PLP; AID 485353, 2010; S. cerevisiae expressing SARS-CoV PLpro, growth rescue; hit rate 0.19% among 330,000; Potency, µM (doses to about 32.9 µM), hits mostly activators; calls by dose curve; also: nearly all actives have a fitted effect of over 55% in size
RE007 growth inh – qHTS Assay for Inhibitors of the HIV-1 protein Vpr. S. pombe RE007 Vpr strain, BacTiter-Glo ATP luminescence, 24 h. Potency, µM (highest dose often 92.2 µM), hits mostly inhibitors. hit rate 0.21% among 360,000. AID 651644, 2012; active = well fitted falling curve with a large enough effect; inconclusive = small, poorly fitted or top-dose-only effect; inactive = no such curve, though single readings can be large or run the other way; also: nearly all actives have a fitted effect of over 50% in size
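Fission yeast RE007 carrying one integrated HIV-1 vpr copy, seeded at OD 0.01 in PMG+AL medium with 23 nL pinned compound. Grown 24 h at 30 degrees; viability read by BacTiter-Glo luminescence after 5 min.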
Sm TGR block – qHTS Assay for the Inhibitors of Schistosoma Mansoni Peroxiredoxins; Schistosoma mansoni thioredoxin glutathione reductase (TGR), Q962Y6; purified TGR, DTNB reduction, TNB absorbance 405 nm; Potency, µM (top dose mostly 114 µM), actives largely listed as inhibitors; hit rate 3% among 360,000; AID 485364, 2010; also: nearly all actives have a fitted effect of over 60% in size
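TGR 20 nM + NADPH 100 uM (dispensed conc.), cpd preinc 15 min RT; start with NADPH (500 uM addition) then DTNB (15 mM addition). Kinetic TNB absorbance, 405 nm filter. Four-parameter Hill fit across titration.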
AmpC inh no detg – qHTS Inhibitors of AmpC Beta-Lactamase (assay without detergent) | Potency, µM (titrated, usually from 57.1 µM), usual class: inhibitors | AmpC nitrocefin hydrolysis, absorbance 480 nm, 0.0001% Triton | P00811 | hit rate 0.52% among 330,000 | AID 485341, 2010; also: nearly all actives have a fitted effect of over 20% in size
Target sequence (P00811 whole entry, looked up): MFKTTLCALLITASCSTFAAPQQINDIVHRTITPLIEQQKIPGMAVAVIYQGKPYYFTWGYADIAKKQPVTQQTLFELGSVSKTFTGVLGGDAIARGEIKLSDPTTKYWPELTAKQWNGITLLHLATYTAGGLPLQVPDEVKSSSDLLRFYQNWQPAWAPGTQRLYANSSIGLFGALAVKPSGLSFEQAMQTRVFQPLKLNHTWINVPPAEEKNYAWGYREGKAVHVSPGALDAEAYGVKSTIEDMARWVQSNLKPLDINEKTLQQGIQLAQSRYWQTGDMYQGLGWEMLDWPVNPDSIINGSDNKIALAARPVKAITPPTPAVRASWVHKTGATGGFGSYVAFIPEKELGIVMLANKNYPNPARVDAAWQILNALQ
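20 mM phosphate pH 7.0 + 0.01% (detergent screen) or 0.0001% Triton X-100; 5.3 nM AmpC reagent; cpd preinc 15 min RT; nitrocefin (800 uM stock) to start; A480 q20 s × 4 min; Activity was normalised to no-enzyme and no-compound control wells.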
AmpC inh detg – qHTS Inhibitors of AmpC Beta-Lactamase (assay with detergent). P00811. AmpC hydrolysis of nitrocefin, absorbance 480 nm, 0.01% Triton. Potency, µM (highest dose often 114 µM), hits mostly inhibitors. hit rate 0.041% among 370,000; also: nearly all actives have a fitted effect of over 25% in size
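20 mM phosphate pH 7.0 + 0.01% (detergent screen) or 0.0001% Triton X-100; 5.3 nM AmpC reagent; cpd preinc 15 min RT; nitrocefin (800 uM stock) to start; A480 q20 s × 4 min; Activity was normalised to no-enzyme and no-compound control wells.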
Tb PYK inh – qHTS of Trypanosoma Brucei Inhibitors; TbPYK enzyme, Kinase-Glo Plus ATP luminescence, 45 min; Potency, µM (top dose mostly 76.8 µM), hits mostly inhibitors; hit rate 0.12% among 410,000; also: nearly all actives have a fitted effect of over 50% in size
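T. brucei PYK with substrate was exposed to pin-transferred compounds across a concentration series, then started with 130 uM ADP (final). After 45 min at room temperature, Kinase-Glo Plus luminescence was read, normalized and curve-fitted.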
SARS PLpro yeast-2 – qHTS of Yeast-based Assay for SARS-CoV PLP: Hit Validation; yeast expressing SARS-CoV PLpro, growth phenotype rescue; shares compounds with SARS PLpro yeast-1; calls only; hit rate 19% among 1,000; AID 652038, 2013; call rule not given here
Hits are given with their value; [ ] = another dose, or the depositor's remark. Unless noted, calls follow the shape of the dose curve; as a rule, active = well fitted curve in the direction sought with a large enough effect; inconclusive = small, poorly fitted or top-dose-only effect, or another doubt; inactive = no such curve, though single readings can be large; an effect the other way counts as inactive or inconclusive.

What do the screens show for `Cc1ccc(-c2nc3ccccc3c(=O)n2-c2cc(C)ccn2)cc1`?
SARS PLpro yeast-1: 3.98µM; RE007 growth inh: inactive; Sm TGR block: inactive; AmpC inh no detg: inactive; AmpC inh detg: inactive; Tb PYK inh: inactive; SARS PLpro yeast-2: inactive

What do the screens show for `COc1cccc(NC(=O)COC(=O)CNS(=O)(=O)c2c(F)cccc2F)c1`?
SARS PLpro yeast-1: inconclusive; RE007 growth inh: inactive; Sm TGR block: inactive; AmpC inh no detg: inactive; AmpC inh detg: inactive; Tb PYK inh: inactive; SARS PLpro yeast-2: inactive

What do the screens show for `Brc1ccc(OCc2nc(-c3ccccn3)n[nH]2)cc1`?
SARS PLpro yeast-1: inconclusive; RE007 growth inh: inconclusive; Sm TGR block: inactive; AmpC inh no detg: inactive; AmpC inh detg: inactive; Tb PYK inh: inactive; SARS PLpro yeast-2: active

What do the screens show for `CCc1ccc(NC(=O)c2ccc(OC)c([N+](=O)[O-])c2)cc1`?
SARS PLpro yeast-1: inconclusive; RE007 growth inh: inactive; Sm TGR block: inactive; AmpC inh no detg: inactive; AmpC inh detg: inactive; Tb PYK inh: inactive; SARS PLpro yeast-2: inactive

What do the screens show for `COc1cccc(C(c2sc3nc(-c4ccco4)nn3c2O)N2CCC(O)CC2)c1` (stereo not drawn)?
Sm TGR block: inactive; AmpC inh detg: inactive; Tb PYK inh: inactive

How did CNC(=O)Oc1ccc2ncccc2c1 do in these assays?
SARS PLpro yeast-1: 14.1µM; RE007 growth inh: inactive; Sm TGR block: inactive; AmpC inh no detg: inactive; AmpC inh detg: inconclusive; Tb PYK inh: inactive; SARS PLpro yeast-2: active

What do the screens show for `Oc1ccccc1/C=N/Nc1ncc(Br)cn1`?
SARS PLpro yeast-1: inconclusive; RE007 growth inh: inactive; Sm TGR block: inactive; AmpC inh no detg: inactive; AmpC inh detg: inactive; Tb PYK inh: inactive; SARS PLpro yeast-2: inactive

Results for Nc1c(-c2nc(-c3ccccc3Cl)no2)nnn1-c1ccccc1C(F)(F)F ?
Sm TGR block: inactive; AmpC inh detg: inactive; Tb PYK inh: inactive

Results for O=C1OCCN1C(=O)[C@H]1[C@H](c2ccccc2)C(c2cccc(Cl)c2)=NN1c1ccccc1 ?
SARS PLpro yeast-1: inconclusive; RE007 growth inh: inactive; AmpC inh no detg: inactive; Tb PYK inh: inactive; SARS PLpro yeast-2: active

Results for NOCC(=O)O ?
SARS PLpro yeast-1: inconclusive; RE007 growth inh: inactive[18.4 µM]; Sm TGR block: inactive; AmpC inh no detg: inactive; AmpC inh detg: inactive; Tb PYK inh: inactive; SARS PLpro yeast-2: inactive

How did C(=C\c1ccccc1)/CNn1cnnc1 do in these assays?
SARS PLpro yeast-1: inconclusive; RE007 growth inh: inactive; Sm TGR block: inactive; AmpC inh no detg: inactive; AmpC inh detg: inactive; Tb PYK inh: inactive; SARS PLpro yeast-2: inactive

Results for Cc1ccc(OCCCCn2c(-c3ccc(Cl)cc3)nc3ccccc3c2=O)cc1 ?
Sm TGR block: inactive; AmpC inh detg: inactive; Tb PYK inh: inactive

How did COc1ccc(C(=O)Oc2ccc(=O)n(-c3ccccc3)n2)cc1 do in these assays?
RE007 growth inh: inactive; Sm TGR block: inactive; AmpC inh no detg: inactive; AmpC inh detg: inconclusive; Tb PYK inh: inactive; SARS PLpro yeast-2: active

What do the screens show for `Cc1ccc(NC(=O)CCn2cccn2)cc1Cl`?
Sm TGR block: inactive; AmpC inh detg: inactive; Tb PYK inh: inactive

What do the screens show for `CN(C(=O)COC(=O)Cc1ccc(Cl)cc1)C1CCCCC1`?
SARS PLpro yeast-1: inconclusive; RE007 growth inh: inactive; AmpC inh no detg: inactive; Tb PYK inh: inactive; SARS PLpro yeast-2: inactive

How did CC(=O)[C@@H]1[C@@H](C(=O)c2ccc(C)cc2)[C@]2(C(=O)Nc3ccccc32)[C@H]2C=Cc3cc(F)ccc3N12 do in these assays?
SARS PLpro yeast-1: inactive; RE007 growth inh: inactive; Sm TGR block: inconclusive; AmpC inh no detg: inactive; AmpC inh detg: inactive; Tb PYK inh: inactive

How did COc1ccc(S(=O)(=O)NCCc2sc(C)nc2C)cc1F do in these assays?
Sm TGR block: inactive; AmpC inh detg: inactive; Tb PYK inh: inactive

How did COc1cccc(NC(=O)CCNC(=O)Cn2cnc3ccccc3c2=O)c1 do in these assays?
Sm TGR block: inactive; AmpC inh detg: inactive; Tb PYK inh: inactive

Results for Cc1onc(-c2c(F)cccc2Cl)c1C(=O)NCc1ccco1 ?
SARS PLpro yeast-1: inactive; RE007 growth inh: inactive; Sm TGR block: inactive; AmpC inh no detg: inactive; AmpC inh detg: inactive; Tb PYK inh: inactive

Results for O=C(OCc1ccccc1Cl)c1ccc(-c2nnn(Cc3ccccc3Cl)n2)cc1 ?
Sm TGR block: inactive; AmpC inh detg: inactive; Tb PYK inh: inactive

What do the screens show for `Cc1cc(NC(=O)N2CCC(CN3CCOCC3)CC2)ccc1Br`?
Sm TGR block: inactive; AmpC inh detg: inactive; Tb PYK inh: inactive

Results for O=C(Cc1cccs1)NC1CC(=O)N(c2ccccc2)C1 (stereo not drawn) ?
Sm TGR block: inactive; AmpC inh detg: inactive; Tb PYK inh: inactive

What do the screens show for `Cc1cccc(CCNC(=O)Cn2ncc3c(=O)oc4ccccc4c32)c1`?
Sm TGR block: inactive; AmpC inh detg: inactive; Tb PYK inh: inactive

How did O=C(CSc1nc2ccccc2nc1Cc1ccc(F)cc1)Nc1ccc2c(c1)OCO2 do in these assays?
Sm TGR block: inactive; AmpC inh detg: inactive; Tb PYK inh: inactive

How did Cc1cccc(C)c1NC(=O)C1c2cccc[n+]2CC(=O)N1Cc1ccc2c(c1)OCO2 (stereo not drawn) do in these assays?
SARS PLpro yeast-1: inactive; RE007 growth inh: inactive; Sm TGR block: inactive; AmpC inh no detg: inactive; AmpC inh detg: inactive; Tb PYK inh: inactive

How did O=C(CSc1nccn1Cc1ccccc1)Nc1ccc2c(c1)OCCO2 do in these assays?
Sm TGR block: inactive; AmpC inh detg: inactive; Tb PYK inh: inactive

High-throughput results as filed in PubChem.
